From PubChem BioAssay
Compounds with a hit are over-represented: about 3.5% of the library has one in this group of screens.
BoNT A protease – BoNT/A light chain protease inhibitors, primary screen, biochemical, flow cytometry, MLPCN library. Botulinum neurotoxin type A light chain protease (Clostridium botulinum A str. ATCC 3502). inhibition, % at 10 µM. actives 0.17% (n = 360,000). multiplex microsphere protease substrate cleavage; note: plate controls were buffer without enzyme for full effect and enzyme alone for no effect
Bead autofluor – compound fluorescence in toxin protease inhibitor counterscreen | compound autofluorescence counterscreen, microsphere flow cytometry; hits give high values | fluorescence intensity (no concentration beside the values) | actives 3.1% (n = 360,000) | AID 624483; in the data active = fluorescence intensity above about 16000; inconclusive = no clear call, values can overlap the other calls
BoNT-F LC inh – BoNT/F light chain protease inhibitors, primary screen, biochemical, flow cytometry, MLPCN library. Botulinum neurotoxin type F light chain protease (Clostridium botulinum). Multiplex microsphere protease cleavage assay. inhibition, % at 10 µM. actives 0.22% (n = 360,000). AID 588497, 2011; in the data active = inhibition above about 35%, passing the limit was not always enough; inconclusive = no clear call, values can overlap the other calls; note: plate controls were buffer without enzyme for full effect and enzyme alone for no effect
Anthrax LF prot – Bacillus anthracis LF protease inhibitors, primary screen, biochemical, multiplex microsphere, MLPCN library; actives 0.12% (n = 360,000); Lethal factor (Bacillus anthracis), P15917; inhibition, % at 10 µM; multiplex microsphere protease cleavage assay; note: plate controls were buffer without enzyme for full effect and enzyme alone for no effect
Target sequence (P15917 whole entry, looked up): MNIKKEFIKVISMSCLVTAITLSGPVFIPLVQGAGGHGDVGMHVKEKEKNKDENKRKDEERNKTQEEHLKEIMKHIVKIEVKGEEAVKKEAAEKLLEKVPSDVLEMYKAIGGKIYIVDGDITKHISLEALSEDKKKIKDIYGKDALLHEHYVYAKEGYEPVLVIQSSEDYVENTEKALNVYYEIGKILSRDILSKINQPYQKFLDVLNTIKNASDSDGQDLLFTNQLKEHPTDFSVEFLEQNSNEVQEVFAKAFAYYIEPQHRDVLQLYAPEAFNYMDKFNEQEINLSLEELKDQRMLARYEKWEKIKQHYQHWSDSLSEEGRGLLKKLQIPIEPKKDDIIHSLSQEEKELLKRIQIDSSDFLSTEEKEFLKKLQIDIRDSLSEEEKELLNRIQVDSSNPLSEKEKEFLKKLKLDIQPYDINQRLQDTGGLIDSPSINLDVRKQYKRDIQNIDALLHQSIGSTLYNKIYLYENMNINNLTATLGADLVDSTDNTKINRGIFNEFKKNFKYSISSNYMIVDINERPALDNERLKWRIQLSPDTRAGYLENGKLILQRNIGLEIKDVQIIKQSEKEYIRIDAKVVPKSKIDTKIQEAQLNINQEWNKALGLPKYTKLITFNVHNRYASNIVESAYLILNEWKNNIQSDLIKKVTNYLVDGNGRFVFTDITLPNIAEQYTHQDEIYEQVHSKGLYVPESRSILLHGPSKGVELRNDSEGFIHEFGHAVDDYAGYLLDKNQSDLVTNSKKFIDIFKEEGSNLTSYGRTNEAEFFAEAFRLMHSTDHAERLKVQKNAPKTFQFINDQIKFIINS
Active calls of the source: *; ? = inconclusive. Cut-off read from the data, not from the text of the source, unless noted: active = inhibition above about 30%; inconclusive = no clear call, values can overlap the other calls; inactive = below that.

SMILES	BoNT A protease	Bead autofluor	BoNT-F LC inh	Anthrax LF prot
COc1ccccc1CC(=O)Nc1ccc(-c2noc(COc3ccc(Cl)c(C)c3)n2)cc1	?	21393*	4	0
CCOc1ccc(C2C(C#N)=C(N)Oc3c2c(=O)oc2ccccc32)cc1 (stereo not drawn)	?	24671*	-6	-2
Cc1cc(C)nc(SCC(=O)c2c(N)n(C)c(=O)n(C)c2=O)n1	?	23309*	0	2
COc1cc(OC)cc(-c2nnc(SCc3cccc(C(=O)O)c3)o2)c1	2	22846*	1	0
Cc1c(C2N3CC4(C)CN2CC(C)(C3)C4=O)c2ccccc2n1C (stereo not drawn)	1	22039*	2	-10
O=C(NCCc1ccccc1C(F)(F)F)c1cc(COc2ccccc2)on1	-1	4210	-4	5
Cc1ccc(N2CC(C(=O)Oc3cccc(N4C(=O)CCC4=O)c3)CC2=O)cc1 (stereo not drawn)	-2	21129*	-4	-3
Cc1nnc(SCC(=O)N2CCC(C(N)=O)CC2)s1	0	3267	-6	-4
O=c1c2[nH]c3ccc(F)cc3c2nc2n1CCCS2	-1	4654	-8	7
CCc1sc(C(=O)NC)cc1Br	7	20040*	9	2
O=C(c1ccco1)N1CCN(C2CC(=O)N(c3ccc4c(c3)OCO4)C2=O)CC1 (stereo not drawn)	0	22383*	-1	-2
CCOc1ccccc1NC(=O)Nc1ccon1	-1	4564	-2	-4
Nc1c(C(=O)NC23CC4CC(CC(C4)C2)C3)sc2nc3c(c(C(F)(F)F)c12)CCC3	?	24363*	-3	-2
CCCCNC(=O)C1(C)CCCCN1C(=O)c1cncc(Br)c1 (stereo not drawn)	0	3817	-3	-4
COc1nnc(-c2ccc(N3CCCCC3)c(NC(=O)COc3ccccc3)c2)c2ccccc12	0	5783	-6	-7
CCOc1ccc(N(CC(=O)NN=C2CCN(C)CC2)S(=O)(=O)c2ccc(Br)cc2)cc1	1	5942	-12	-2
CCN1CCN(c2ccc(NC(=O)c3cccc4ncccc34)cc2)CC1	?	22120*	-10	-12
CC(=O)OC1CCC2C3CCc4cc(OP(=O)(N5CC5)N5CC5)ccc4C3CCC12C (stereo not drawn)	1	3686	4	4
O=C(c1ccc(N2CCCCC2)c([N+](=O)[O-])c1)N1CCOCC1	0	16276*	1	-3
CCO/C=C1/C(=O)N(C(C)=O)c2ccccc21	?	22792*	-3	-1
N/C(=N\OC(=O)c1ccc(Cl)c([N+](=O)[O-])c1)c1ccccn1	0	3119	0	-6
CCN1C(c2ccccc2)=C(c2ccccc2)S/C1=C\C=C1/SC(=S)N(C)C1=O	98*	5010	-13	44*
CCC(=O)Nc1ccc(-c2nnc(SCC(=O)Nc3nccs3)n2C)cc1	6	19859*	11	-3
O=C(NCCCNC(=O)c1ccccc1)c1ccccc1	0	?	32	2
CCOC(=O)C1=C(C)N(c2ccc(C)cc2)C(=O)/C1=C\c1cccs1	-1	16417*	-4	-4
SMILES	BoNT A protease	Bead autofluor	BoNT-F LC inh	Anthrax LF prot
COCCNc1nc2c(c(=O)n(Cc3ccc(OC)cc3)c(=O)n2C)n1C	-1	22936*	-2	-3
CC(=O)Nc1ccc(NC(=O)C2CCN(S(=O)(=O)c3ccc4c(c3)OCCO4)CC2)cc1	0	3767	-2	-5
COc1cc(NC2c3ncccc3C(=O)N2Cc2ccco2)cc(OC)c1 (stereo not drawn)	0	20554*	-4	-9
COc1ccc(/C=C/C(=O)NC(C)C)cc1Br	1	22011*	1	-1
CCCOP(=O)(c1ccc(N(C)C)cc1)C(O)c1ccncc1 (stereo not drawn)	2	19418*	3	-8
CC1Cc2ccccc2N1c1ncnc2c1nnn2Cc1ccccc1Cl (stereo not drawn)	0	4737	11	-3
COC(=O)c1sc2ccccc2c1N	0	5435	-5	-8
O=C(O)C1CCN(S(=O)(=O)c2cccc3nonc23)CC1	-2	5465	3	-2
CCOC(=O)C(C)Sc1nnc2n1C(C)(C)Cc1ccccc1-2 (stereo not drawn)	?	24062*	-9	-4
O=C(COC(=O)c1ccc(S(=O)(=O)N2CCOCC2)cc1)NCc1cccs1	0	2676	-4	1
CC(C)(C)c1ccc(C(=O)CC(=O)c2cc(Cl)ccc2O)cc1	-1	21100*	-1	-1
